PHOSPHO1 block – blocks human PHOSPHO1 phosphatase activity. Q8TCT1. recombinant PHOSPHO1, absorbance phosphatase assay. inhibition, % at 13.3 µM. 290,000 tested, 1.1% active. AID 1565; in the data active = inhibition above about 60%
Target sequence (Q8TCT1 whole entry, looked up): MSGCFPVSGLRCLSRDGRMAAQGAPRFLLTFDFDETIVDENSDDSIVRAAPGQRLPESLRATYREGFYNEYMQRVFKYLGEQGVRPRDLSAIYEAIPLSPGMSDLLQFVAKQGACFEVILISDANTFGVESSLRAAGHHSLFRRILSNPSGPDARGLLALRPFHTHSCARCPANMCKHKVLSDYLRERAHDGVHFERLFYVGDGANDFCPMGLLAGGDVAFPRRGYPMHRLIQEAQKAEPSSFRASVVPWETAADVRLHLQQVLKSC
Cardio protect – myocardial damage modulation in H9c2 cells; protection from H2O2 cell death, % at 20 µM; H9c2 cardiomyocytes, H2O2 injury protection, ATPLite, 2 h; 360,000 tested, 0.63% active; AID 588492;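 active = compounds giving at least 50% protection of heart cells from peroxide-induced death in the single-dose screen, raw or plate-pattern-corrected value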;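 also: 0% = DMSO wells with peroxide and 100% = DMSO wells without peroxide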
PfG6PD inh – PfG6PD (Plasmodium falciparum) enzyme inhibition; 350,000 tested, 0.78% active; inhibition, % at 20 µM; PfGluPho enzyme, NADPH resazurin-diaphorase fluorescence; AID 504690;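 active = inhibition reaching at least a set limit at 20 µM in the primary screen, cut at about 59% in these data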;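 also: 0% = DMSO wells with substrate and 100% = DMSO wells lacking glucose-6-phosphate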
PfM18AAP inh – blocks P. falciparum M18 aspartyl aminopeptidase | recombinant PfM18AAP, H-Glu-NHMec fluorogenic cleavage | inhibition, % at 7.35 µM | 290,000 tested, 1.2% active | AID 1822;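 active = inhibition above the campaign mean inhibition over all tested compounds plus 3 SD, cut at about 28% in these data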;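 also: 0% = plate median of test compound wells and 100% = 2 mM ZnCl2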
ALR H2O2 inh – blocks human ALR sulfhydryl oxidase activity; P55789; purified ALR, DTT oxidation, H2O2 HRP-luminol luminescence; inhibition, % (concentration not given with the values); 290,000 tested, 3.8% active;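 active = mean replicate inhibition above about 79%, with every replicate also reaching it, limit read from the data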
Target sequence (P55789 whole entry, looked up): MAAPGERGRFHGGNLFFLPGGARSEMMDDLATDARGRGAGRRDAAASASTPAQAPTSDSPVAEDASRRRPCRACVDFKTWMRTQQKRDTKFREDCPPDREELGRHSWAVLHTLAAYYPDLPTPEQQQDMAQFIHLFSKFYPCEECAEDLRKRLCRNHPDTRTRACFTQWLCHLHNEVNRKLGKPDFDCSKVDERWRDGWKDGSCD
The depositor's hits bear a star; nt = no result shown. Sampled rows, rich in hits. Any-hit rate of the full collection: about 5.6%.

SMILES | PHOSPHO1 block | Cardio protect | PfG6PD inh | PfM18AAP inh | ALR H2O2 inh
CCN(CC)C(=O)C1=C(C)N(Cc2ccccc2)C(=O)C(CC(=O)NC2CCCC2)C1 (stereo unspecified) | nt | 6 | -6 | nt | nt
COc1cc2[nH]c3ccccc3c2cc1C | 18 | -1 | 8 | nt | 81*
CCOc1ccc(C(=O)NCC(=O)NNC(=O)c2ccco2)cc1OCC | nt | 2 | -16 | nt | 0
O=C(CCc1c[nH]c2ccccc12)NCCc1ccc(O)cc1 | 28 | -6 | 12 | -8 | 85*
CCC1CC2(C)NC(=O)c3c(sc4c3CC(C)(C)OC4)N2C1=O (stereo unspecified) | 84* | 3 | 51 | -24 | nt
Cc1cc(C)n(-c2nc(NCCO)c3c4c(sc3n2)CCCC4)n1 | 81* | 12 | 39 | 5 | -9
CCCC(=O)Nc1cc2c3c(c1)C(C)C(=O)N3CCC2 (stereo unspecified) | 40 | 3 | -15 | -3 | -67
COc1ccc(C(=O)OCC(=O)NCCc2ccc(F)cc2)cc1S(=O)(=O)N1CCOCC1 | nt | 3 | 4 | nt | nt
O=C(Oc1coc(CSc2ncccn2)cc1=O)c1cccc([N+](=O)[O-])c1 | 6 | 44 | 8 | 8 | 97*
COc1cc(/C=C/C(=O)OCC(=O)N2CC(=O)Nc3ccccc32)ccc1O | 35 | 7 | 4 | 12 | 96*
O=C(NCCCn1ccnc1)/C(=C/c1ccccc1)NC(=O)c1ccccc1 | 28 | 8 | -3 | 2 | 4
C=C1CCN([C@@H](C)C(=O)NCc2ccc(OC)cc2)S(=O)(=O)c2ccccc21 | -1 | -6 | 0 | nt | 1
NC(=O)C1CCN(c2nc(-c3ccc4c(c3)OCCO4)cs2)CC1 | nt | nt | 10 | nt | 98*
COc1cc(OC)c(OC)cc1CCC(C)NC(=O)Cc1ccccc1 (stereo unspecified) | 24 | 7 | -11 | 7 | 4
CCOC(=O)C1=C(SCC(=O)Nc2ccccc2)NC(=O)C(C#N)C12CCCCC2 (stereo unspecified) | -8 | -3 | -1 | 10 | 89*
Cc1nnc(SCC(=O)NC2CC2)s1 | 18 | -1 | -4 | -1 | -1
COc1cc(/C=N/Nc2ccc(Cl)c(C(=O)O)c2)ccc1OC(=O)c1ccccc1F | -35 | 3 | -7 | 8 | 99*
COc1ccccc1CCN1CCCC(CN(C)Cc2ccc(OCCO)cc2)C1 (stereo unspecified) | nt | 1 | 8 | -1 | -17
O=C(O)c1ccc(-c2nc(-c3ccc(Cl)c(Cl)c3)cs2)cc1 | -15 | -2 | 20 | -8 | 2
Cc1nc2cc3nc(C)sc3cc2s1 | 68* | -16 | 58 | 29* | -24
CC(=O)NC(=S)Nc1ccc(NC(=O)COc2ccc(Cl)cc2Cl)cc1 | 18 | -15 | 4 | -1 | -12
CC(C)(C)NC(=O)C(c1ccccc1)N(C(=O)CNC(=O)c1cccs1)c1cccnc1 (stereo unspecified) | 23 | 6 | 0 | 0 | -10
O=S(=O)(Nc1cc(Sc2cccc3cccnc23)c(O)c2ccccc12)c1ccccc1 | 60* | nt | nt | 13 | nt
CC(NC(=O)C1CCCN1S(=O)(=O)c1ccccc1)c1ccccc1 (stereo unspecified) | 6 | 5 | 11 | -7 | -5
C[C@]12c3[nH]c4ccc(Cl)cc4c3CCN1C(=O)[C@@H](CC(=O)NCCC1=CCCCC1)C[C@@H]2C(=O)N1CCOCC1 | nt | 2 | 10 | nt | nt
SMILES | PHOSPHO1 block | Cardio protect | PfG6PD inh | PfM18AAP inh | ALR H2O2 inh
Oc1ccc(C2=NN(c3ccccc3)C(c3ccc(F)cc3)C2)cc1 (stereo unspecified) | 42 | -4 | 17 | 18 | 97*
CCN(CC)c1nc(C)c2c(c1C#N)CC(C)(C)OC2 | 15 | -5 | -12 | -2 | nt
COc1cccc(C2Nc3ccccc3C(=O)N2c2ccc(F)cc2)c1O (stereo unspecified) | -7 | 24 | 2 | 3 | 75
CC(=O)Nc1cccc(-c2ccnc3c2CC(C)(C(=O)Nc2cccc(Oc4ccccc4)c2)O3)c1 (stereo unspecified) | nt | 14 | nt | nt | nt
O=C(CSc1nc2[nH]c(=O)cc(O)c2s1)Nc1cccc(Br)c1 | nt | -6 | -12 | nt | 99*
CC(=O)Nc1ccc(NC(=O)c2c(C)c(-c3ccccc3)nc3ccccc23)cc1 | nt | 6 | 4 | nt | -22
CCCc1[nH]nc2c1C(c1ccc(O)c(OC)c1)C(C#N)=C(N)O2 (stereo unspecified) | 10 | -2 | 1 | 2 | 99*
COc1cc(C(=O)N/N=C/c2ccc(OC(=O)c3ccccc3Cl)c(OC)c2)ccc1O | 28 | 66* | 28 | 3 | 14
Cc1cc(Cl)c(OCCCN(C)C)c(Br)c1 | 63* | 3 | 0 | 2 | nt
OCc1ccccc1N=c1ssnc1Cl | 91* | nt | nt | -6 | -3
CCN(CC)c1ccc(NC(=O)c2cccnc2)cc1 | -22 | 2 | 1 | -4 | 99*

Bioassay records: PubChem, several laboratories
